Test results from PubChem BioAssay.

What follows are compounds tested on XIP peptide (Xip251-270) binding (assay: small-molecule binders of XIP peptide, primary screen, biochemical, small-molecule microarray, fluorescence 635/667 nm, 0.1 µg/mL protein (AID 1182)). Conditions: fluorescent protein binding, 635 nm, higher = more signal, called active from +8 up or from −8 down.

Composite z-score, inactive:
COc1ccc([Si](C)(C)[C@@H]2[C@@H](CCO)O[C@]3(C(=O)N(Cc4ccccc4)c4ccc(N5CCCCC5=O)cc43)[C@H]2C)cc1 2.38
Cc1ccc(N2C(=O)c3ccccc3[C@](C)(C(=O)NC(C)C)[C@@H]2c2ccc(CO)cc2)nc1 -0.224
COC(=O)[C@]1(Cc2ccccc2N=[N+]=[N-])N=C(c2ccc(OCCCO)cc2)O[C@@H]1c1ccccc1 0.857
C=CC[C@]1(C(=O)NCC(O)CO)N=C(c2ccc(OCCCO)cc2)O[C@H]1c1ccccc1N=[N+]=[N-] (stereo not given in full) 2.54
C=C(/C(=C/C[C@@H](OC(C)=O)c1ccccc1OCCO)c1cnc2ccccc2c1)C(C)C 0.143
CCN(CC)c1ccc(N2CC=CC34O[C@@H]5/C=C\CCCOC(=O)C5[C@H]3C(=O)N(CCCCCCO)[C@@H]4C2=O)cc1 (stereo not given in full) 1.51
COCCCNC(=O)[C@@]1(Cc2ccccc2N=[N+]=[N-])N=C(c2ccc(OCCCO)cc2)O[C@H]1c1ccccc1CN=[N+]=[N-] 0.401
COc1ccccc1CN1C(=O)c2ccccc2[C@@]2(Cc3ccccc3N(C3CC3)C2=O)[C@@H]1c1ccc(CO)cc1 -0.0699
COC(=O)C(CC#Cc1ccc2c(c1)[C@]1(C(=O)N2)[C@H](c2ccc(OCCO)cc2)N2[C@H](c3ccccc3)[C@H](c3ccccc3)OC(=O)[C@H]2[C@@H]1C(=O)O)C(=O)OC 0.817
CC(C)CCC[C@@H](C)[C@H]1CC[C@@]2(C)C3=C(CC[C@]12C)[C@@]1(C)CC[C@H](OC(=O)C(C)(C)C)C(C)(C)C1CC3 (stereo not given in full) 0.434
